PubChem BioAssay (Tox21)
Inconclusive results are not listed. Calls of active or inactive are those of the source. Unless noted, calls follow the shape of the dose curve; as a rule, active = well fitted curve in the direction sought with a large enough effect in the repeat runs; inconclusive = weak or mixed curves; inactive = no such curve, though single readings can be large; an effect the other way counts as inactive or inconclusive.

How the values were obtained:
[1] = target: Thyrotropin receptor (Homo sapiens) (UniProt P16473); assay: qHTS assay to identify small molecule antagonists of the thyroid stimulating hormone receptor (TSHR) signaling pathway (AID 1259385; calls by dose curve; also: nearly all actives have a fitted effect of over 20% in size)
Chain of Thyrotropin receptor (Homo sapiens) (P16473 whole entry, looked up): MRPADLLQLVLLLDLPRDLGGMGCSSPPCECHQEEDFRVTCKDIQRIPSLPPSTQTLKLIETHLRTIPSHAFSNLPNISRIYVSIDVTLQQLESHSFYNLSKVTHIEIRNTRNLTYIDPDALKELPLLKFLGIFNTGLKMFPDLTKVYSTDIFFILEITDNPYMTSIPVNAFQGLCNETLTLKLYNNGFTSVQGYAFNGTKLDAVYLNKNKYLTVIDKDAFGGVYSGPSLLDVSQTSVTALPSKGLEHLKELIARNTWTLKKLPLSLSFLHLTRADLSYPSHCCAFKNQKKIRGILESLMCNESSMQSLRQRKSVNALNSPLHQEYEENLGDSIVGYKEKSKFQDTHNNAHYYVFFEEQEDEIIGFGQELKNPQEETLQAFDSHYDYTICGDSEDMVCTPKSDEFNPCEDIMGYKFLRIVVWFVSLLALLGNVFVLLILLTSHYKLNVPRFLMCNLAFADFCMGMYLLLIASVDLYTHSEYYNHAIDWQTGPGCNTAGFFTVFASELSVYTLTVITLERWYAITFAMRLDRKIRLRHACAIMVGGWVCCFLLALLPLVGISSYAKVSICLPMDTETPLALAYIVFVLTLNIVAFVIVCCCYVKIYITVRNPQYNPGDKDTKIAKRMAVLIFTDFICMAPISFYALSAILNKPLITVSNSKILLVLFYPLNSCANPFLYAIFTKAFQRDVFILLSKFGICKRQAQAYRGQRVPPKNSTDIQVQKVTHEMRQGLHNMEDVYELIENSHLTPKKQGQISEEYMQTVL
Method in brief: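 Antagonist mode: compound-treated TSHR-expressing HEK293 cells were stimulated with 1.5 ng/mL TSH (final) in presence of Ro20-1724 for 30 min at RT. HTRF cAMP detection after 1 h; each compound tested at 15 concentrations, triplicate.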

[2] = qHTS assay to identify small molecule agonists of the estrogen receptor alpha (ER-alpha) signaling pathway in the presence of an antagonist - cell viability counter screen (AID 1259386);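 also: series mostly up to about 92 µM; cells exposed to compounds for 22 h at 37 °C before the viability read; nearly all actives have a fitted effect of over 30% in size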
Method in brief: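 ICI-182,780 at 10.0nM final accompanies the compound titration (15 concentrations, 22hr, 37C) on VM7Luc4E2 cells. The CellTiter-Fluor fluorescence readout runs in the same wells as the luciferase assay.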

[3] = target: Progesterone receptor (Homo sapiens) (UniProt P06401); assay: qHTS assay to identify small molecule agonists of the progesterone receptor (PR) signaling pathway (AID 1346784; calls by dose curve; also: nearly all actives have a fitted effect of over 30% in size)
Chain of Progesterone receptor (Homo sapiens) (P06401 whole entry, looked up): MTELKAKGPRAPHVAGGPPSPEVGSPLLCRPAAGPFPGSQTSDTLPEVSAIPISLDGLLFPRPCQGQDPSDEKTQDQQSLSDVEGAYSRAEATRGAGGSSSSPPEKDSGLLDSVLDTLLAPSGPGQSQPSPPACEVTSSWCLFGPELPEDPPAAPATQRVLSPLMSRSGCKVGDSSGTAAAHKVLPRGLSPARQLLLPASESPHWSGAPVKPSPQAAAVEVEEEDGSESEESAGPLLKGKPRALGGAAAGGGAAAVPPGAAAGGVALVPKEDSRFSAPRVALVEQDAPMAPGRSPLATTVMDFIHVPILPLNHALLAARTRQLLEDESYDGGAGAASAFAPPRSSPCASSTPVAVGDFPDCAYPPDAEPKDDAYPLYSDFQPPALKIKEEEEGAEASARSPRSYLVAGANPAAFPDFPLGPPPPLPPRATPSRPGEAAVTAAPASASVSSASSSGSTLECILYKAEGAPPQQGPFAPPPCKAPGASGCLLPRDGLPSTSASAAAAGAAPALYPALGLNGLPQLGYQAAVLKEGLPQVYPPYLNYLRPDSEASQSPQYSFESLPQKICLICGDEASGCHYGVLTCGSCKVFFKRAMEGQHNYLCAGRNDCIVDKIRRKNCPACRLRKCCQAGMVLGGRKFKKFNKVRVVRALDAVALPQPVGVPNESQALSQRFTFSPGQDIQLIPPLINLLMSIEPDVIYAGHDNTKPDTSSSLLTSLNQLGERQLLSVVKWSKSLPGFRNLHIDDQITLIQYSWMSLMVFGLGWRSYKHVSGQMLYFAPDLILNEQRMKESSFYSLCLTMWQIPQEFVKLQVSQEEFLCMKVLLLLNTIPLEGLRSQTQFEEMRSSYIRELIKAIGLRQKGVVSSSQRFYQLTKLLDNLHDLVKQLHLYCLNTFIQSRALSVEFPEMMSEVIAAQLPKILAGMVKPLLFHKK
Method in brief: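 PR-UAS-bla HEK 293T cells (beta-lactamase reporter under UAS) in 2% charcoal-stripped FBS, dosed with 23 nL compound after 6 hr, incubated 16hr at 37C. LiveBLAzer B/G FRET substrate added, fluorescence read after 2 hours.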

[4] = target: Progesterone receptor (Homo sapiens) (UniProt P06401); assay: qHTS assay to identify small molecule antagonists of the progesterone receptor (PR) signaling pathway (AID 1346795; active = well fitted inhibition curve with a large enough effect in the signal ratio in the repeat runs, not every such curve was filed as active; the % refers to the signal ratio)
Method in brief: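 PR-UAS-bla HEK293T cells with beta-lactamase reporter under UAS control, in 2% charcoal-stripped FBS, treated with compounds plus 1 nM promegestone (R5020, final) for 16 hr at 37C. Read-out: FRET beta-lactamase substrate fluorescence after 2 hr at room temperature.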

[5] = qHTS assay to identify small molecule agonists of the progesterone receptor (PR) signaling pathway - cell viability counter screen (AID 1346799; calls by dose curve; also: nearly all actives have a fitted effect of over 45% in size)
Method in brief: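 Counter screen in the PR-UAS-bla HEK293T wells (2% charcoal-stripped FBS, 16 h compound exposure at 37 C) after the bla read. CellTiter-Glo added, 30 min at room temperature, luminescence read as cell viability.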

[6] = qHTS assay to identify small molecule antagonists of the TGF-beta/Smad signaling pathway - cell viability counter screen (AID 1346824); also: nearly all actives have a fitted effect of over 50% in size
Method in brief: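 Cytotoxicity counter-screen run in the same wells as the beta-lactamase Smad reporter read: CellTiter-Glo luminescence after 30 min at room temperature. HEK 293T SBE-bla cells had 5 hr compound exposure at 37 C with TGF-beta1 (0.25 ng/mL stock).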

[7] = qHTS assay to identify small molecule agonists of the TGF-beta/Smad signaling pathway (AID 1346859; active = well fitted activation curve with a large enough effect in the signal ratio in the repeat runs, not every such curve was filed as active; the % refers to the signal ratio; also: series mostly up to about 77 µM)
Method in brief: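 SBE-bla HEK293T cells plated overnight, then compound exposure for 5 h at 37 C. Beta-lactamase reporter read with LiveBLAzer B/G FRET substrate after 2 h at room temperature, fluorescence at 405 nm excitation, 460/530 nm emission.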

[8] = Human pregnane X receptor (PXR) small molecule agonists, qHTS cell viability counter screen (AID 1346977); also: nearly all actives have a fitted effect of over 50% in size
Method in brief: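 PXR-Luc HepG2 cells (2,000/well, 5% charcoal-stripped FBS) preincubated 5 hr, then exposed to compounds 24 hr at 37 C. Viability read in the same wells by CellTiter-Fluor fluorescence, reagent added at 23 hr, 1 hr incubation.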

[9] = Caspase-3/7 induction in HepG2 cells by small molecules, qHTS assay (AID 1346978); also: nearly all actives have a fitted effect of over 15% in size
Method in brief: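 Caspase-3/7 induction was measured by Caspase-Glo 3/7 luminescence (30 min, room temperature) after a 17 hr compound exposure of wild-type HepG2 cells seeded at 2,000 per well and pre-incubated 5 hr.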

[10] = Caspase-3/7 induction in CHO-K1 cells by small molecules, qHTS cell viability counter screen (AID 1346979); also: nearly all actives have a fitted effect of over 35% in size
Method in brief: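 Wild-type CHO-K1 cells (1,500/well) treated with compound after 5 h plating; after 16 h at 37C, viability read as CellTiter-Fluor fluorescence following 1 h reagent incubation, in the same wells as the caspase read.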

[11] = Caspase-3/7 induction in CHO-K1 cells by small molecules, qHTS assay (AID 1346980); also: nearly all actives have a fitted effect of over 15% in size
Method in brief: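 Luminescent Caspase-Glo 3/7 read (30min, room temperature) quantified apoptosis induction. Cells were wild-type CHO-K1, treated with compound for 17hr at 37 C and 5% CO2.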

[12] = Caspase-3/7 induction in HepG2 cells by small molecules, qHTS cell viability counter screen (AID 1346981); also: series mostly up to about 92 µM; nearly all actives have a fitted effect of over 30% in size
Method in brief: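 Multiplexed with the caspase-3/7 assay: HepG2 cells, 16 hr compound treatment, CellTiter-Fluor viability detection by fluorescence.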

[13] = target: Nuclear receptor subfamily 1 group I member 2 (Homo sapiens) (UniProt O75469); assay: Human pregnane X receptor (PXR) small molecule agonists, qHTS assay (AID 1346982); also: nearly all actives have a fitted effect of over 35% in size
Chain of Nuclear receptor subfamily 1 group I member 2 (Homo sapiens) (O75469 whole entry, looked up): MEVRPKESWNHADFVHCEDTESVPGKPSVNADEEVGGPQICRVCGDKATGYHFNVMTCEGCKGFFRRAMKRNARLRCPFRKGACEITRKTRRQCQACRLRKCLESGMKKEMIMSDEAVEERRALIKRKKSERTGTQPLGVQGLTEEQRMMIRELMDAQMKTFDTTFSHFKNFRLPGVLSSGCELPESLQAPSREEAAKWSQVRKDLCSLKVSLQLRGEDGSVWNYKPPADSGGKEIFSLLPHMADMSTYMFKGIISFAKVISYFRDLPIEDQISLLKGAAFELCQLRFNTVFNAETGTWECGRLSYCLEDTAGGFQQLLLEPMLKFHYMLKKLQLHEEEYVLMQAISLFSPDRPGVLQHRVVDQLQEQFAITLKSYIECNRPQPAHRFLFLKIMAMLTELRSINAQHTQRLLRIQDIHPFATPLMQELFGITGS
Method in brief: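 We seeded PXR-Luc HepG2 cells in assay medium containing 5% charcoal-stripped FBS, added compounds 5 hr later, incubated 24 hr, and read luminescence with ONE-Glo reagent.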

[14] = qHTS assay to identify small molecule agonists of the TGF-beta/Smad signaling pathway - cell viability counter screen (AID 1346829); also: top concentration of the series differs between compounds; nearly all actives have a fitted effect of over 45% in size
Method in brief: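 Same-well cytotoxicity: CellTiter-Glo added after the 2 hr room-temperature beta-lactamase substrate step, luminescence measured 30 min later; cells had 5 hr of compound at 37 C.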

[15] = target: Thyrotropin-releasing hormone receptor (Homo sapiens) (UniProt P34981); assay: qHTS assay to identify small molecule antagonists of the thyrotropin-releasing hormone receptor (TRHR) signaling pathway (AID 1346877; active = well fitted inhibition curve with a large enough effect in the repeat runs, not every such curve was filed as active; also: series mostly up to about 51 µM)
Chain of Thyrotropin-releasing hormone receptor (Homo sapiens) (P34981 whole entry, looked up): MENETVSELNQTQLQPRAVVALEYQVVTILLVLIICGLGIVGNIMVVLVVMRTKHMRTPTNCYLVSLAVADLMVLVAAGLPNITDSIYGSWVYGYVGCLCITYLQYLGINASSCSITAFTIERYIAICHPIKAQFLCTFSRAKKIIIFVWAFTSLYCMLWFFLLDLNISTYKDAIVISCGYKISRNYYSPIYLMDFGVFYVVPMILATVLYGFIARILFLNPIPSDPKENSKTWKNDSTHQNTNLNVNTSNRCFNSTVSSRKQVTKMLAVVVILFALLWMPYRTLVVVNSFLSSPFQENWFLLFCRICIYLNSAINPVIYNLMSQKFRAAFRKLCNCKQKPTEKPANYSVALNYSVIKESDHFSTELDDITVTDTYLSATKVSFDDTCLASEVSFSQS
Method in brief: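 Screening used HEK293 cells engineered with TRHR, with a brief 5 min room-temperature compound exposure preceding addition of TRH to 1 nM. The read-out was kinetic calcium-dye fluorescence, concentration-response from 15 doses in triplicate.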

[16] = target: Nuclear receptor subfamily 1 group I member 2 (Homo sapiens) (UniProt O75469); assay: Human pregnane X receptor (PXR) activation by small molecules, qHTS assay (AID 1346985); also: nearly all actives have a fitted effect of over 40% in size; also: potency is read from the fitted curve at half-maximal effect
Method in brief: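 DPX-2 cells (HepG2 co-transfected with a PXR response element and a CYP3A4-promoter luciferase construct) were seeded at 2,000 per well, rested 5 hr at 37C, then exposed to DMSO-dissolved compounds for 24 hr. Activation was read as luciferase luminescence.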

[17] = qHTS assay to identify small molecule antagonists of the progesterone receptor (PR) signaling pathway - cell viability counter screen (AID 1346798); also: series mostly up to about 92 µM; nearly all actives have a fitted effect of over 50% in size
Method in brief: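 PR-UAS-bla HEK293T cells, 3,000/well in 2% charcoal-stripped FBS medium, dosed with compounds plus R5020 agonist and incubated 16 h at 37C. Viability then measured in the same wells by CellTiter-Glo luminescence after 30 min at RT.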

[18] = target: Thyrotropin-releasing hormone receptor (Homo sapiens) (UniProt P34981); assay: qHTS assay to identify small molecule agonists of the thyrotropin-releasing hormone receptor (TRHR) signaling pathway (AID 1346891; calls by dose curve; also: series mostly up to about 58 µM)
Method in brief: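 HEK293 cells expressing TRHR plated 18 h at 37 C/5% CO2, calcium dye-loaded 2 h at 37 C, then compound added (agonist mode); kinetic calcium fluorescence read 3 min at 1 s intervals; 15 concentrations in triplicate.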

[19] = target: Nuclear receptor subfamily 1 group I member 2 (Rattus norvegicus) (UniProt Q9R1A7); assay: Rat pregnane X receptor (rPXR) activation by small molecules, qHTS assay (AID 1346983); conditions: rPXR luciferase reporter cells, One-Glo luminescence, 24 h; stronger effect = higher value; also: nearly all actives have a fitted effect of over 20% in size
Chain of Nuclear receptor subfamily 1 group I member 2 (Rattus norvegicus) (Q9R1A7 whole entry, looked up): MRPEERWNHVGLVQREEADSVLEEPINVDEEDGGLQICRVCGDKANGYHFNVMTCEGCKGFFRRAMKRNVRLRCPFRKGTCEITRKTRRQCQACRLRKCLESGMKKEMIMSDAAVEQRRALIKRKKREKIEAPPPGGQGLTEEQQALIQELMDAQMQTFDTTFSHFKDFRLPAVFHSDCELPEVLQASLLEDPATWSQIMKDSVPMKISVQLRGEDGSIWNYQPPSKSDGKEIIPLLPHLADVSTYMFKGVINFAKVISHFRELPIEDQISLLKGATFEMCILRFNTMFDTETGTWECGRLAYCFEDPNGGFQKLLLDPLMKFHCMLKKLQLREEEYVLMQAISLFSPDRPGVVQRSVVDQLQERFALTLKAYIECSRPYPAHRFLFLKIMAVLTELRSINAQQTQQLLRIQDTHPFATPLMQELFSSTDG
Method in brief: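 Luminescent readout (One-Glo luciferase, 30 min room temperature) followed 24 hr compound treatment at 37 C of rPXR cells plated 2,000 per well and preincubated 5hr; qHTS format with compounds delivered in DMSO.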

[20] = target: Nuclear receptor subfamily 1 group I member 2 (Homo sapiens) (UniProt O75469); assay: CYP3A4 induction through human pregnane X receptor (PXR) by small molecules, qHTS assay (AID 1346984); also: nearly all actives have a fitted effect of over 40% in size
Method in brief: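 qHTS, concentration-response format: HepG2 DPX-2 line, PXR/CYP3A4-luc. Exposure 24 h, 37C. Substrate Luciferin-IPA 3uM final, 3 h. Detection One-Glo, 30 min RT.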
% is scaled to controls: 0 for no effect and ±100 for the full control effect.

CCCCCSCCCCC
inactive: Potency [1] | Potency [2] | Potency [3] | Potency [4] | Potency [5] | Potency [6] | outcome [7] | Potency [8] | Potency [9] | Potency [10] | outcome [11] | Potency [12] | Potency [13]

CO/N=C(/C(=O)N[C@@H]1C(=O)N2C(C(=O)OCOC(=O)C(C)(C)C)=C(C)CS[C@H]12)c1csc(N)n1
inactive: Potency [1] | Potency [2] | Potency [3] | Potency [4] | Potency [5] | Potency [6] | outcome [14] | outcome [7] | Potency [8] | Potency [9] | Potency [10] | outcome [11] | Potency [12] | Potency [13]

COc1cc(C(=O)N2CCCCCCC2)cc(OC)c1OC
inactive: Potency [1] | Potency [2] | Potency [3] | Potency [4] | Potency [5] | Potency [6] | outcome [14] | outcome [7] | outcome [15] | Potency [8] | Potency [9] | Potency [10] | outcome [11] | Potency [12]
active: Potency [16] 15.8 µM

Cc1cc2c(cc1S(N)(=O)=O)S(=O)(=O)CCC2
inactive: Potency [1] | Potency [2] | Potency [3] | Potency [17] | Potency [5] | Potency [6] | outcome [14] | outcome [7] | outcome [15] | outcome [18] | Potency [8] | Potency [9] | Potency [10] | outcome [11] | Potency [12] | Potency [13] | max activation [19] -2.16% | Potency [20] | Potency [16]

O=C(O)CCCc1ccccc1
inactive: Potency [1] | Potency [2] | Potency [3] | Potency [4] | Potency [5] | Potency [6] | outcome [7] | outcome [15] | Potency [8] | Potency [9] | Potency [10] | outcome [11] | Potency [12] | Potency [13]

CCn1nc(C(=O)O)c(=O)c2cc3c(cc21)OCO3
inactive: Potency [1] | Potency [2] | Potency [3] | Potency [4] | Potency [5] | Potency [6] | outcome [14] | outcome [7] | Potency [8] | Potency [9] | Potency [10] | Potency [12]

CCOC(=O)c1cccc(N)c1
inactive: Potency [1] | Potency [2] | Potency [3] | Potency [4] | Potency [5] | Potency [6] | outcome [14] | outcome [7] | outcome [15] | outcome [18] | Potency [8] | Potency [9] | Potency [10] | outcome [11] | Potency [12] | Potency [13] | Potency [20]
